# Source: PubChem (National Center for Advancing Translational Sciences (NCATS))
# CHX counter = Cycloheximide Counterscreen for Small Molecule Inhibitors of Shiga Toxin. cell reporter, cycloheximide protein synthesis inhibition counterscreen. max response, %. 12% of 300,000 active. AID 2314, 2010; in the data active means max response mostly above about 13%, no sharp cut-off; inactive means mostly below about 14%; further: read at 38.3 µM for the half of the compounds with a filed dose; 0% is about no effect
# Shiga inhibitor = A qHTS for Small Molecule Inhibitors of Shiga Toxin | inhibition, % at 38.7 µM | 9.2% of 290,000 active | Vero cells, Shiga toxin protein synthesis inhibition reporter; in the data active means inhibition mostly above about 28%, no sharp cut-off; inactive means mostly below about 43%; further: 0% is about no effect
# Marburg entry inh = qHTS for inhibitors of binding or entry into cells for Marburg Virus; Marburg virus pseudotyped entry inhibition, cell reporter; Potency, µM (series often up to 37.8 µM), for the others: at the highest dose activity change, negative = inhibition, most hits filed as inhibitors; 1.8% of 300,000 active; calls by dose curve; tested in HEK293 cells; further: potency means the concentration at half of the fitted maximal effect; on the % scale 0 is the no-effect control and ±100 the full control effect
# Pf growth 96h = Primary qHTS for delayed death inhibitors of the malarial parasite plastid, 96 hour incubation. AID 504834, 2011. 6.9% of 320,000 active. P. falciparum luciferase reporter growth, 96 h. Potency, µM (doses to about 28.7 µM), for inactives: at the highest dose activity change, negative = inhibition, most hits filed as inhibitors; further: potency means the concentration at half of the fitted maximal effect; on the % scale 0 is the no-effect control and ±100 the full control effect
#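 Readout is luminescence from an integrated firefly luciferase in P. falciparum. Red cells, 2% hematocrit and 0.05% parasitemia final, were cultured with compound through two parasite generations (96 hours) at 37 C, 5% CO2.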
# Lassa entry inh = qHTS for Inhibitors of binding or entry into cells for Lassa Virus. AID 540256, 2011. 1.2% of 300,000 active. Lassa virus pseudotype entry inhibition, cell reporter. Potency, µM (titrated, usually from 37.9 µM), for inactives: top-dose activity change, negative = inhibition, most hits filed as inhibitors; calls by dose curve; tested in HEK293 cells; further: potency means the concentration at half of the fitted maximal effect; on the % scale 0 is the no-effect control and ±100 the full control effect; nearly all actives have a fitted effect of over 50% in size
# Pf growth 48h = Primary qHTS for delayed death inhibitors of the malarial parasite plastid, 48 hour incubation | Potency, µM (doses to about 28.7 µM), inactives show at the top dose activity change, negative = inhibition, most hits filed as inhibitors | P. falciparum luciferase growth in erythrocytes, 48 h | 5.9% of 310,000 active | AID 504832, 2011; further: potency means the concentration at half of the fitted maximal effect; on the % scale 0 is the no-effect control and ±100 the full control effect
#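 Luciferase-expressing P. falciparum in infected erythrocytes (2% hematocrit, 0.1% parasitemia final) in RPMI 1640/0.5% Albumax were exposed to compound for 48 hours at 37 C, 5% CO2; growth read as luminescence.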
# * hit, by the source's call; ? = inconclusive; · = not tested or not shown; ! = not active in a repeat; [ ] = remark or other dose. An excerpt weighted towards active compounds, which were near 19% of everything screened. Unless noted, the call rests on the fitted dose curve; in most records, active means well fitted inhibition curve with a large enough effect; inconclusive means small, poorly fitted or top-dose-only effect, or another doubt; inactive means no such curve, though single readings can be large or run the other way.
SMILES,CHX counter,Shiga inhibitor,Marburg entry inh,Pf growth 96h,Lassa entry inh,Pf growth 48h
COc1ccc(Nc2c3ccccc3nc3ccccc23)cc1,22.5*,44.5*,?,42.7%,?,4.15µM*
Cc1nc(C)c(C(=O)NN=Cc2ccc(N(CCCl)CCCl)cc2)s1,·,·,?,·,7.08µM*,·
CCN(CC)c1ccc(C=Nc2ccc(C)cc2C)c(O)c1,8.1,18.6,-2.5%[46.1 µM],25.0%,7.9%,20.8%
CCCNC(=O)COc1coc(CN2CCN(c3ccccc3OC)CC2)cc1=O,9.9,-13.1,·,?,·,-3.2%
COc1ccc(C2c3[nH]c4ccccc4c3CCN2C(=O)c2ccccc2C(C)=O)c(F)c1 (stereo not drawn),18.3*,29.0*,·,-17.8%,·,?
Oc1oc(-c2ccccc2)nc1C=NCc1ccccc1,60.8*,118.7*,?,72.7%,?,·
CC(=O)Nc1ccc(N2CCN(c3ccc(F)cc3)CC2)cc1,-8.9,-2.0,·,-1.1%,·,-6.0%
Cc1cccc(-c2noc(CN(C(=O)COc3ccc(Br)cc3C)C(C)C)n2)c1,·,·,-5.6%[46.1 µM],·,-6.7%[46.1 µM],·
COc1cc(C(=O)OCC(C)=O)ccc1OCc1c(C)noc1C,0.9,-3.2,-16.2%[46.1 µM],16.3%,-12.1%,-3.3%
O=C(NC(CO)(CO)CO)c1coc(=O)c(Br)c1,9.9,1.3,?,?,-14.1%,?
C/C=C1/CC(C)C(C)(O)C(=O)OCC2CCN3CCC(OC1=O)C23 (stereo not drawn),-2.8,-5.2,?,38.5%,14.7%,-19.0%
Cc1cccc(N=C2Sc3nc4c(C)c(C)ccc4cc3CN2CCN2CCOCC2)c1,10.4,-12.1,16.4µM*,7.38µM*,23.1µM*,11.7µM*
O=C(NCc1ccccc1)c1ccc(-c2ccc(F)cc2)o1,25.2*,58.9*,-3.0%,·,6.51µM*,11.6%
COc1cc(/C=N/Nc2nc3ccccc3[nH]c2=O)ccc1O,19.5,16.8*,?,?,2.2%,?
CCc1ccc2nc3c(c(C(=O)O)c2c1)CCC3,19.1,20.9,-0.7%,?,?,-6.2%
O/N=C/c1cc(Br)cc(Br)c1OCc1ccccc1,-3.5,-0.4,9.7%,2.7%[5.75 µM],-1.7%,16.1%
CC(=O)c1cccc(N(C(=O)c2ccccn2)C(C(=O)NC2CCCCC2)c2ccccc2)c1 (stereo not drawn),-3.3,-8.5,-19.2%[46.1 µM],10.4µM*,-20.8%,-25.6%
COc1ccc(C2CC(c3cccs3)=NN2C(=O)CSc2nc3c(cnn3-c3ccccc3)c(=O)[nH]2)cc1 (stereo not drawn),-1.8,-13.8,-31.3%,?,22.7%,?
CC(C)n1ncc2c(C(=O)N3CCN(Cc4ccc(Br)s4)CC3)cc(C3CC3)nc21,·,·,·,11.7µM*,·,4.15µM*
Cc1cc(C(=O)CN2C(=O)NC3(CCCC3)C2=O)c(C)n1-c1ccc2c(c1)OCO2,0.9,-2.7,27.6%,?,7.6%,10.9%
Cc1cccn2c(=O)c3cc(C(=O)NCCc4ccccc4)c(=N)n(CC4CCCO4)c3nc12 (stereo not drawn),-0.6,-5.6,-4.2%[46.1 µM],29.1%,3.2%[46.1 µM],2.33µM*
CCn1cc(C(=O)NCCc2ccc(C)cc2)c(=O)c2cc(S(=O)(=O)N3CCCCC3)ccc21,·,·,-5.3%[46.1 µM],·,?,·
COc1cccc(-c2nn3c(-c4cc(C)[nH]n4)nnc3s2)c1,-3.2,-9.9,-24.4%,10.4µM*,-20.4%,·
O/N=C/c1cc(Cl)ccc1OCc1ccccc1Cl,-3.7,-3.6,?,38.0%,?,7.7%
c1ccc(-c2nc3nonc3nc2-c2ccccc2)cc1,0.7,24.9,?,19.9%,-25.5%,11.7µM*
SMILES,CHX counter,Shiga inhibitor,Marburg entry inh,Pf growth 96h,Lassa entry inh,Pf growth 48h
CC(NC(=O)c1csc2ccccc12)C1CCCO1 (stereo not drawn),32.2*,62.9*,12.5%,·,?,38.2%
CCCOc1cccc(-c2cc(-c3n[nH]c(=S)n3CC)c3ccccc3n2)c1,-1.8,16.1,?,3.7µM*,-24.4%,10.4µM*
O=C(NCc1ccc2c(c1)OCO2)c1ccc(COc2cc(Cl)ccc2Cl)o1,-1.3,-9.2,?,6.57µM*,2.9%,·
Cc1cccc(-n2ncc3c(NCc4cccs4)ncnc32)c1,22.6*,114.4*,-22.7%,12.2%,?,51.2%
CCCn1c(N2CCN(CC(=O)c3c[nH]c4ccccc34)CC2)nc2c1c(=O)[nH]c(=O)n2C,-1.2,-5.0,?,0.738µM*,?,9.28µM*
Cn1cc([N+](=O)[O-])c(C(=O)Nc2ccn(C34CC5CC(CC(C5)C3)C4)n2)n1,15.3*,1.9,?,-14.2%,9.1%,0.0%
Cc1ccc(S(=O)(=O)N(C)c2ccc(C(=O)NCC(c3cccs3)N3CCOCC3)cc2)cc1 (stereo not drawn),-3.7,-2.4,22.6%,10.4µM*,-22.8%,?
Oc1[nH]c2ccccc2c1N=NC(=S)NCC1CCCO1 (stereo not drawn),17.0*,17.6,-28.0%,?,?,?
CC1CC(OC(=O)c2ccccc2C(=O)c2ccc(Cl)cc2)C(=O)O1 (stereo not drawn),·,·,?,·,-7.5%,·
CCOc1cccc2sc(N(CCCN(C)C)C(=O)c3ccc(S(=O)(=O)N(C)CC4CCCO4)cc3)nc12 (stereo not drawn),-2.7,-12.3,?,?,9.9%,-12.6%
CCC(C)NC(=O)CC(NS(=O)(=O)c1ccc(Cl)cc1)c1ccco1 (stereo not drawn),5.5,-7.1,10.0%,?,3.5%,0.8%
COc1ccc(Cn2nnnc2C(c2cc3ccc(OC)cc3[nH]c2=O)N2CCCCCC2)cc1 (stereo not drawn),11.2,12.3,10.1%,7.8%,5.5%,9.28µM*
O=C1Nc2ccccc2C1(O)c1ccccc1 (stereo not drawn),34.5,39.7,·,0.104µM*,·,-1.0%
O=C(c1ccncc1)N1CCN(S(=O)(=O)c2cccc(C(F)(F)F)c2)CC1,·,·,·,4.6%,·,-5.8%
O=C(Nc1cc2c(cc1Br)OCCO2)c1cccs1,42.5*,180.6*,?,·,?,134.1%
CC1(C)CSC(=NCc2ccccc2)N1,-1.6,-19.2,7.2%,-14.0%,4.7%,17.8%
COc1ccccc1OCCSc1nc2ccccc2n1CCC(=O)O,7.3,-4.0,·,61.6%,·,1.4%
CC1=NS(=O)(=O)c2cc(Cl)ccc2N1,3.4,16.7,13µM*!,?,?,-4.0%
O=C(CC1C(=O)NCCN1Cc1cccc(Oc2ccccc2)c1)NCCCn1cccn1 (stereo not drawn),1.6,-0.9,30.7%[46.1 µM],10.4µM*,-21.8%,-19.1%
COc1ccc(-c2cc(C(=O)N3CCCCCC3)no2)cc1,19.7*,69.8*,-40.6%[46.1 µM],10.0%,?,180.8%
CC(Sc1cnc2ccccc2n1)C(=O)O (stereo not drawn),2.3,2.6,11.1%,21.5%,-3.6%,·
O=C(NC(=S)Nc1ccccc1[N+](=O)[O-])c1ccccc1Cl,47.8*,125.2*,1.2%[46.1 µM],19.1%,16.4%,-29.0%
CCOc1ccc(C(=O)NCC(c2cccs2)S(=O)(=O)c2ccccc2)cc1 (stereo not drawn),·,·,·,·,-12.0%[46.1 µM],·
CC(C)(C)CC(=O)Nc1nnc(C(F)(F)F)s1,-4.4,17.5,15.6%,12.7%,1.7%,-10.5%
Cc1cc(C)cc(OC(=O)c2cccnc2)c1,1.8,-0.7,·,?,·,-13.4%
